Measurements as given in PubChem BioAssay AID493025 (Johns Hopkins Ion Channel Center, 2011).
The campaign covered roughly 1,000 compounds. About 570 (57%) were called active. No rule for the calls is given here. The set was probably picked from earlier hits. The entries come from a sample that favours actives as a whole.

Molecular target: Potassium voltage-gated channel subfamily KQT member 2 (Rattus norvegicus) (UniProt O88943)
Experiment: rat KCNQ2 potassium channel inhibitors, confirmation, cell-based, thallium flux (AID 493025);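 also: 0% = vehicle wells and values are ratio percent relative to vehicle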
Settings: KCNQ2-expressing cells, at 10 µM, active compounds read low

Potassium voltage-gated channel subfamily KQT member 2 (Rattus norvegicus), sequence (O88943 whole entry, looked up): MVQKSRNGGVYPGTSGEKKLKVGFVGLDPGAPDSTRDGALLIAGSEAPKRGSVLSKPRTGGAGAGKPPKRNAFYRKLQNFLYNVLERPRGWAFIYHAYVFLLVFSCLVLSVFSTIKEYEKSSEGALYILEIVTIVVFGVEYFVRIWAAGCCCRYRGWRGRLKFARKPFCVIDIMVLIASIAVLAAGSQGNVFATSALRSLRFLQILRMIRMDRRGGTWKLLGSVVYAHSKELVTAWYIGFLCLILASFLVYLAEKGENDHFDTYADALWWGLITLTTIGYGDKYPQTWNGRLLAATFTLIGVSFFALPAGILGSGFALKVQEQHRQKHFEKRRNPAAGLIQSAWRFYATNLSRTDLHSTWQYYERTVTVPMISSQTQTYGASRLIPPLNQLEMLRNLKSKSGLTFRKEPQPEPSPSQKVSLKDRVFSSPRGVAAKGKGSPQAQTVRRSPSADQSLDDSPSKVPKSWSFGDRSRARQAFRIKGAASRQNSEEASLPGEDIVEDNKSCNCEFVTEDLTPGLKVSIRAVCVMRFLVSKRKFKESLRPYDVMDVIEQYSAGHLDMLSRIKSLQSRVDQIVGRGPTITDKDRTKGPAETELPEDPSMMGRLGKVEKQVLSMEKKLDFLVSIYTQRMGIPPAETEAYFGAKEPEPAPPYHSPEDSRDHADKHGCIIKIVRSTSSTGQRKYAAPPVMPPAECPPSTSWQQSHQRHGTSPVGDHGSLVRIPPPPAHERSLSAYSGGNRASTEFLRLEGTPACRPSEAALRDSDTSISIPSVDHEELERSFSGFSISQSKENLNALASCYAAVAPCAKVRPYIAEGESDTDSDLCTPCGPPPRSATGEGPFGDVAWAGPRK

Compound | activity change, negative = inhibition
CN(C)CC1Oc2ccccc2OC1(O)c1ccccc1 (configuration not stated) | -32% (active)
O=C(NC(c1ccc(Cl)cc1)P(=O)(Oc1ccccc1)Oc1ccccc1)OCc1ccccc1 (configuration not stated) | -23% (active)
